# Bioassay records deposited in PubChem by National Center for Advancing Translational Sciences (NCATS).
# HP1b binding inh: HTS for Inhibitors of HP1-beta Chromodomain Interactions with Methylated Histone Tails; Chromobox protein homolog 1 (Homo sapiens), P83916; AlphaScreen HP1-beta / biotin-H3K9me3 peptide binding; Potency, µM (highest dose often 114 µM), for inactives: at the top dose activity change, negative = inhibition, usual class: inhibitors; 0.56% of 390,000 active; AID 540317, 2011; also: nearly all actives have a fitted effect of over 70% in size
#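 AlphaScreen: HP1-beta (50 nM) preformed 30 min with biotin-H3(1-18)K9me3 peptide (50 nM) in PBS pH 7.4, 0.01% Tween-20. Compound added for 30 min at RT, then streptavidin donor/nickel chelate acceptor beads (10 ug/mL) for 30 min.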
# BAZ2B block: qHTS Assay for Inhibitors of BAZ2B; AlphaScreen BAZ2B-H3K14Ac peptide displacement; Potency, µM (series often up to 114 µM), inactives show top-dose activity change, negative = inhibition, usual class: inhibitors; 4.4% of 360,000 active; AID 504333, 2011; also: % is scaled to controls: 0 for no effect and ±100 for the full control effect; nearly all actives have a fitted effect of over 60% in size
#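 BAZ2B (50 nM) with biotin-H3(5-23)K14Ac peptide (50 nM) in PBS pH 7.4, 0.01% Tween-20, preformed 30 min, then compound 30 min at room temperature; top concentration 110uM. AlphaScreen streptavidin donor/nickel chelate acceptor beads (10 ug/mL final), 20 min dark, signal read.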
# Sfp PPTase inh: qHTS Assay for Inhibitors of Bacillus subtilis Sfp phosphopantetheinyl transferase (PPTase) | 3.5% of 310,000 active | 4'-phosphopantetheinyl transferase ffp (Bacillus subtilis), Q9F4F7 | Biochemical Sfp PPTase activity, qHTS | AID 1490, 2009 | Potency, µM, for inactives: largest response in the series, negative = inhibition, most hits filed as inhibitors;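 also: the enzyme is Sfp with the accession as filed and its product quenches rhodamine fluorescence; 0% = enzyme reaction without inhibitor and -100% = no enzyme wells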
#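 Reaction rates are the 30-min fluorescence difference (ex 525, em 598 nm) in wells containing 15 nM Sfp, 5 uM rhodamine-CoA and 12.5 uM BHQ-2-YbbR at pH 7.6 with 10 mM MgCl2.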
# G9a inh: qHTS Assay for Inhibitors of Histone Lysine Methyltransferase G9a; Potency, µM (series often up to 102 µM), for inactives: at the top dose activity, negative = inhibition, most hits filed as inhibitors; 8.8% of 350,000 active; AID 504332, 2011; G9a H3K9 monomethylation, AlphaScreen, 2 h; Histone-lysine N-methyltransferase EHMT2 (Homo sapiens), Q96KQ7; also: % is scaled to controls: 0 for no effect and ±100 for the full control effect; nearly all actives have a fitted effect of over 75% in size
#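 Readings reflect AlphaScreen signal from monomethyl-H3K9 antibody detection. HMT at 20 nM; substrate b-H3K9 500 nM; cofactor SAM 20 uM; 2 h RT reaction; compounds tested as titrations in qHTS with 15 min preincubation.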
# PLK1 PBD inh: qHTS for Inhibitors of PLK1-PDB (polo-like kinase 1 - polo-box domain): Primary Screen; Serine/threonine-protein kinase PLK1 (Homo sapiens), P53350; Plk1 PBD binding of FITC phosphopeptide, fluorescence polarization; Potency, µM, for the others: max response, negative = inhibition, most hits filed as inhibitors; 2.8% of 360,000 active; also: series mostly up to about 57 µM; % is scaled to controls: 0 for no effect and ±100 for the full control effect; nearly all actives have a fitted effect of over 65% in size
# JMJD2A Tudor: qHTS Assay for Inhibitors of JMJD2A-Tudor Domain; Lysine-specific demethylase 4A (Homo sapiens), O75164; Potency, µM (highest dose often 114 µM), inactives show at the highest dose activity change, negative = inhibition, actives largely listed as inhibitors; 4.4% of 390,000 active; AlphaScreen JMJD2A-Tudor / H3K4me3 peptide binding; also: % is scaled to controls: 0 for no effect and ±100 for the full control effect; nearly all actives have a fitted effect of over 50% in size
# The depositor's hits bear a star; ? = inconclusive; . = no result shown; [ ] = dose if it differs, or a comment. Compounds with a hit are over-represented: about 12% of the library has one in this group of screens. Calls follow the shape of the dose curve; as a rule, active = well fitted curve in the direction sought with a large enough effect; inconclusive = small, poorly fitted or top-dose-only effect, or another doubt; inactive = no such curve, though single readings can be large; an effect the other way counts as inactive or inconclusive. Potency is read from the fitted curve at half-maximal effect.
SMILES,HP1b binding inh,BAZ2B block,Sfp PPTase inh,G9a inh,PLK1 PBD inh,JMJD2A Tudor
O=[N+]([O-])c1cccc(OCCN2CCC(Cc3ccccc3)CC2)c1,?,56µM*,-14%,11µM*,-14%,14µM*
COCCNc1nnc(SCC(=O)NNC(=O)c2ccccc2)s1,?,-15%,-16%,?,27µM*,-18%
COc1ccc(CN2CCN(c3ccccn3)CC2)c(OC)c1C,?,50µM*,?,.,-3%,56µM*
Cn1c(=O)oc2cc(S(=O)(=O)N3CCC(C(=O)N4CCN(c5ccccc5F)CC4)CC3)ccc21,33%,-2%,.,14%[59 µM],.,-22%
COc1cccc(/C=C/C(=O)OCC(=O)Nc2ccc(Cl)c(S(=O)(=O)N(C)C)c2)c1,35%,-25%,?,9%,5%,-5%
NS(=O)(=O)c1ccc(Sc2nc3ccccc3s2)c([N+](=O)[O-])c1,-9%,-32%,-16%,45µM*,-22%,?
COc1cc2ncc(-c3ccccc3)nc2cc1OC,.,.,26%,50%[59 µM],.,.
COc1cc(NC(=O)C2=C(N3CCOCC3)/C(=C/c3ccc(Cl)cc3)CC2)cc(OC)c1OC,25%,9%,?,13%,-3%,-16%
CCn1nc(C)c(CCN(C)C(=O)Nc2cc(Cl)c(OC)cc2OC)c1C,40%,-13%,.,13%[59 µM],.,-2%
CCc1ccc(-c2nc3c(=O)n(C)c(=O)nc-3n(CC)n2)cc1,18%[57 µM],.,.,.,.,-2%[57.1 µM]
COCCOC(=O)c1c(NC(=O)CSc2cccc[n+]2[O-])sc(C(N)=O)c1C,32%,?,11%,2.5µM*,-6%,-17%
COc1ccc(-c2csc(NC(C)=O)n2)cc1OC,-18%,-13%,50µM*,-14%[59 µM],27µM*,56µM*
NCCc1nnc(SCC(=O)Nc2cccc(Cl)c2)o1,15%,?,9%,50µM*,-17%,-22%
S=c1nc(-c2ccc(Cl)cc2)[nH][nH]1,?,-26%,45µM*,0.56µM*,38µM*,?
COc1ccccc1OCC(=O)NCC(c1ccc(Cl)cc1)N1CCCCC1 (centres undefined),8%,-4%,.,-3%[59 µM],.,-24%
Cc1ccc([N+](=O)[O-])c(OCCCN2CCC(Cc3ccccc3)CC2)c1,?,.,.,.,8%,20µM*
CCCCn1c(N)c(N(CC(C)C)C(=O)c2ccco2)c(=O)[nH]c1=O,27%,9%,.,50µM*,4%,4%
Cc1ccc(-n2c(=O)cc(N3CCN(C(=O)c4ccco4)CC3)[nH]c2=O)cc1,12%,8%,-22%,45µM*,-13%,-16%
CC1=C(C(=O)Nc2ccc(Cl)cc2)C(c2ccncc2)C(C#N)=C(SCC(N)=O)N1 (centres undefined),41%,-4%,89µM*,?,-17%,-12%
CN(CC(=O)Nc1ccc(N2CCOCC2)cc1)C(=O)CSc1ccc(Br)cc1,-1%,-10%,-4%,.,?,-25%
COc1ccc(OC(F)(F)F)cc1CC1(C)C(=O)Nc2c(Cl)ccc(Cl)c21 (centres undefined),.,.,.,.,2%,.
COc1cccc(C2=NOC(C(=O)Nc3cc(C)nn3-c3ccccc3)C2)c1OC (centres undefined),17%,10%,?,45µM*,-12%,6%
CC(=O)OCCCNc1cc(Sc2ccc(Cl)cc2)c2nonc2c1[N+](=O)[O-],5%,-19%,50µM*,?,1.2µM*,-19%
O=C1CCCc2[nH]c(=O)c(-c3nc(-c4cccc([N+](=O)[O-])c4)cs3)cc21,23%,3%,.,1%[59 µM],.,-5%
COc1ccccc1N1CCN(C(=O)c2nc(SC)ncc2Cl)CC1,32%,-13%,.,-2%[59 µM],.,-8%
SMILES,HP1b binding inh,BAZ2B block,Sfp PPTase inh,G9a inh,PLK1 PBD inh,JMJD2A Tudor
S=C(NNC(=S)Nc1ccc(Cl)cc1)NNc1ccccc1,.,.,.,.,7.5µM*,.
CC(Sc1cccc[n+]1[O-])C(=O)Nc1cccc([N+](=O)[O-])c1 (centres undefined),40%,.,-13%,?,?,1%
COc1cccc(CC2(CO)CCCN(Cc3[nH]c4ccc(C)cc4c3C)C2)c1 (centres undefined),-19%,?,-2%,45µM*,-16%,-22%[11.4 µM]
COc1cccc(-c2cncnc2NCc2cccc(C)c2)c1,.,.,-12%,2%[0.501 µM],.,.
Cc1cccc(C(=O)Nc2ccccc2OCc2cc(=O)n3c(C)csc3n2)c1,26%,-2%,.,0%[59 µM],.,-8%
Cc1ccc(NC(=O)CSc2nc(N)c3c4c(sc3n2)CSC(C)(C)C4)cc1,16%,-34%,11%,19%[59 µM],-1%,-9%
O=C(Nc1ccc(-c2cn3c(n2)SCC3)cc1)c1ccco1,-2%,-30%,-11%,28µM*,?,-15%
CN(C)S(=O)(=O)c1cccc(NC(=O)c2cncc(Br)c2)c1,20%,9%,?,5%[59 µM],-4%,-20%
O=S(=O)(NCC(c1ccccc1)N1CCC(O)CC1)c1ccc(Cl)cc1 (centres undefined),24%,2%,19%,-6%,21µM*,?
COC(=O)[C@]12CCCCC=C1N(Cc1ccco1)C(=O)[C@H](CC(=O)N1CCC(c3ccccc3)CC1)C2,.,.,.,.,-1%,.
C/C=C(\C)C(=O)OC1CC(C)(C)C[C@H]2C3=CC[C@@H]4[C@@]5(C)CCC(O[C@@H]6O[C@@H](C(=O)O)[C@@H](O)C(O[C@@H]7OC[C@H](O)[C@@H](O)[C@@H]7O[C@@H]7OC(CO)C(O)[C@@H](O)[C@@H]7O)C6O[C@@H]6OC(CO)C(O)C(O)C6O)[C@@](C)(CO)[C@@H]5CC[C@]4(C)[C@]3(C)CC(O)[C@@]12CO (some centres undefined),11%,.,.,.,-27%,79µM*
COc1cc2c(cc1OC)CN(C(=O)C1CCCN(C(=O)c3ccc(Cl)cc3)C1)CC2 (centres undefined),31%,-3%,.,6%[12.7 µM],0%,-4%
COCCN(C(=O)COC(=O)c1sccc1C)c1c(N)n(Cc2ccccc2)c(=O)[nH]c1=O,25%,-7%,-3%,.,-3%,-1%
CCOC(=O)N1CCN(c2c(NCCCN(C)c3ccccc3)c(=O)c2=O)CC1,26%,-6%,14%,?,10%,-25%
Cc1ccc(S(=O)(=O)NNC(=O)Nc2ccccc2F)c(C)c1,30%,-18%,12%,50µM*,-6%,-12%
Cc1ccc(-c2nc(CN(C)C)cc(CN(C)C)c2O)cc1,27%,?,-1%,50µM*,-12%,?
CCCCN1C(=O)C(CC(=O)NCc2ccco2)CC(C(=O)N2CCOCC2)=C1C (centres undefined),.,.,.,.,2%,.
O=C(O)c1ccccc1NS(=O)(=O)c1ccc(NN=Cc2cccc(Cl)c2)c([N+](=O)[O-])c1,79µM*,.,.,.,?,18µM*
